Data as given in PubChem BioAssay (NCI).
Compounds without any hit were thinned out: in the full panel of roughly 79,000, 15% have a hit. Activity calls are given as the source filed them. Rule as the data show it: active = growth inhibition above about 70%; inactive = the rest.

Tests used:
[1] = NCI Yeast Anticancer Drug Screen. Data for the rad52 strain (AID 147);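 also: 0% = growth of vehicle-treated control cultures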; details: S. cerevisiae rad52 mutant growth inhibition, stronger effect = higher value
How it was run: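 Inhibition of yeast growth, referenced to vehicle controls, was the measured output for a strain with defective DNA damage repair.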

[2] = NCI Yeast Anticancer Drug Screen. Data for the wt1 strain (AID 149);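 also: 0% = growth of vehicle-treated wt1 cultures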; details: S. cerevisiae wt1 strain (SPY 50644) growth inhibition, stronger effect = higher value
How it was run: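 Compounds are added to wt1 yeast cultures. Growth is then measured. Inhibition is expressed relative to vehicle-treated controls.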

[3] = NCI Yeast Anticancer Drug Screen. Data for the rad50EPP+ strain (AID 151);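 also: 0% = growth of vehicle-treated control cultures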; details: S. cerevisiae rad50 mutant strain, stronger effect = higher value
How it was run: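 Genetically defined yeast (rad50EPP+, DNA damage repair alteration) is grown with compound, and inhibition of growth is expressed relative to vehicle-treated controls.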

[4] = NCI Yeast Anticancer Drug Screen. Data for the rad50 strain (AID 155);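 also: 0% = growth of vehicle-only cultures of the same strain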; details: S. cerevisiae rad50 strain growth inhibition, stronger effect = higher value
How it was run: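 Inhibition values express reduced yeast growth in compound-treated cultures relative to vehicle-treated controls.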

[5] = NCI Yeast Anticancer Drug Screen. Data for the mec2-1 strain (AID 157); details: S. cerevisiae mec2-1 strain, stronger effect = higher value
How it was run: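 Each compound was tested on mec2-1 yeast, a strain altered in DNA damage repair or cell cycle control. Growth inhibition is reported relative to vehicle.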

[6] = NCI Yeast Anticancer Drug Screen. Data for the sgs1 mgt1 strain (AID 161);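 also: 0% = growth of cultures given vehicle only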; details: S. cerevisiae sgs1 mgt1 strain, stronger effect = higher value
How it was run: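 Genetically altered yeast, compound exposure, growth inhibition relative to vehicle.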

[7] = NCI Yeast Anticancer Drug Screen. Data for the CLN2oe strain (AID 163);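 also: 0% = growth of vehicle-only control cultures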; details: S. cerevisiae CLN2oe strain, stronger effect = higher value
How it was run: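 First, the altered yeast strain was treated with each compound; second, its growth was measured; finally, inhibition was derived by comparison with vehicle controls.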

[8] = NCI Yeast Anticancer Drug Screen. Data for the cln2 rad14 strain (AID 165);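 also: 0% = growth equal to vehicle treated cultures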; details: S. cerevisiae cln2 rad14 strain, stronger effect = higher value
How it was run: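 Test compounds were added to cln2 rad14 yeast cultures; inhibition of growth was then determined by comparison with vehicle treatment.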

[9] = NCI Yeast Anticancer Drug Screen. Data for the bub3 strain (AID 167); details: S. cerevisiae bub3 mutant strain, stronger effect = higher value
How it was run: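 Steps: expose the mutant yeast strain to compound; grow alongside vehicle-treated cultures; measure growth; express inhibition against the vehicle cultures.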

[10] = NCI Yeast Anticancer Drug Screen. Data for the wt2 strain (AID 169);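 also: 0% = growth of vehicle-treated yeast cultures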; details: S. cerevisiae wt2 strain growth inhibition, stronger effect = higher value
How it was run: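 The panel's yeast strains carry defined changes in DNA repair or cell cycle genes. Each strain is grown with compound, and growth loss is scored relative to vehicle.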

[11] = NCI Yeast Anticancer Drug Screen. Data for the mlh1 strain (AID 171);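 also: 0% = growth of vehicle-treated control cultures of the same strain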; details: S. cerevisiae mlh1 strain growth inhibition, stronger effect = higher value
How it was run: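 Inhibition values reflect reduced yeast growth in the presence of compound, referenced to vehicle controls, using a strain chosen for its alteration in DNA repair or cell cycle control.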

[12] = NCI Yeast Anticancer Drug Screen. Data for the sgs1 strain (AID 173);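 also: 0% = growth of vehicle-only control cultures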; details: S. cerevisiae sgs1 mutant, stronger effect = higher value
How it was run: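 Vehicle-treated cultures served as reference for growth inhibition of a yeast strain altered in DNA damage repair or cell cycle control after compound exposure.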

[13] = NCI Yeast Anticancer Drug Screen. Data for the mlh1 rad18 strain (AID 175); details: S. cerevisiae mlh1 rad18 strain growth inhibition, stronger effect = higher value
How it was run: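 Inhibition values reflect reduced growth of mutant yeast versus vehicle-treated controls following compound exposure; the mutations affect DNA damage repair.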

[14] = NCI Yeast Anticancer Drug Screen. Data for the rad18 strain (AID 177); details: S. cerevisiae rad18 mutant growth inhibition, stronger effect = higher value
How it was run: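 Steps: expose repair-mutant yeast to compound; measure growth; express as inhibition relative to vehicle control.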

[15] = at 5.0 µM (retest, dose inferred, filed as 0.5)
[16] = at 50.0 µM (retest, dose inferred, filed as 5.0)

Measured: growth inhibition

CC(C)c1[nH]nc(C(N)=O)c1N=NN(C)C
inactive: [1]; at 1.2 µM 3% | [1]; at 3.7 µM 4% | [1]; at 11.0 µM 40% | [2]; at 1.2 µM -5% | [2]; at 3.7 µM -4% | [2]; at 11.0 µM -8% | [2]; at 33.0 µM -7% | [2]; at 100.0 µM -1% | [3]; at 1.2 µM -1% | [3]; at 3.7 µM 15% | [3]; at 11.0 µM 37% | [4]; at 1.2 µM -5% | [4]; at 3.7 µM 3% | [4]; [15] -90% | [4]; at 11.0 µM 33% | [5]; at 1.2 µM 1% | [5]; at 3.7 µM -1% | [5]; [15] -46% | [5]; at 11.0 µM -10% | [5]; at 33.0 µM 4% | [5]; [16] -16% | [5]; at 50.0 µM 24.4% | [5]; at 100.0 µM 61% | [6]; [15] -47% | [6]; [16] 24% | [6]; at 50.0 µM 28.9% | [7]; at 1.2 µM -3% | [7]; at 3.7 µM -5% | [7]; at 11.0 µM -2% | [7]; at 33.0 µM -5% | [7]; at 100.0 µM 6% | [8]; [15] -55% | [8]; [16] -43% | [8]; at 50.0 µM 5.65% | [9]; at 1.2 µM -17% | [9]; at 3.7 µM -5% | [9]; [15] -63% | [9]; at 11.0 µM -5% | [9]; at 33.0 µM -14% | [9]; [16] -87% | [9]; at 50.0 µM -4% | [9]; at 100.0 µM -2% | [10]; at 1.2 µM -2% | [10]; at 3.7 µM -1% | [10]; at 11.0 µM -2% | [10]; at 33.0 µM -8% | [10]; at 100.0 µM 4% | [11]; at 1.2 µM 4% | [11]; at 3.7 µM -8% | [11]; at 11.0 µM -2% | [11]; at 33.0 µM -3% | [11]; at 100.0 µM 4% | [12]; at 1.2 µM -2% | [12]; at 3.7 µM -6% | [12]; at 11.0 µM 12% | [12]; at 33.0 µM 51% | [13]; [15] -101% | [13]; [16] 24% | [13]; at 50.0 µM 58.1% | [14]; at 1.2 µM 3% | [14]; at 3.7 µM 12% | [14]; at 11.0 µM 39%
active: [1]; at 33.0 µM 87% | [1]; at 100.0 µM 95% | [3]; at 33.0 µM 73% | [3]; at 100.0 µM 91% | [4]; at 33.0 µM 81% | [4]; [16] 83% | [4]; at 50.0 µM 91.5% | [4]; at 100.0 µM 93% | [12]; at 100.0 µM 84% | [14]; at 33.0 µM 80% | [14]; at 100.0 µM 94%
